Here are results for 5 molecules from PubChem BioAssay.

The viability is the share of living cells, or the viability signal relative to a control. Broadly, the inhibition is the relative decrease from the control value, in per cent.

A short description of assay [1]: P. berghei load reduction in hepatocytes – cell-based, HepG2, luciferase luminescence, HepG2 viability, primary screen (AID 624349; in the data active means parasite load remaining mostly below about 12%, no sharp cut-off; inactive means mostly above about 10%;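 further: 100% = mean of DMSO negative control wells on the same plate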). As to conditions: P. berghei liver stage in HepG2, luciferase luminescence, concentration not given here; parasite load remaining: stronger effect = lower value; viability: measured here: HepG2 viability without parasites.
A short description of assay [2]: galactose survival enhancers in mitochondrial complex I cybrids – cell-based, galactose medium, ATP luminescence, primary screen (AID 1645843;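 active means z-score of at least 1.8 in each of two replicates, scored against plate mean and spread of sample wells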;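 further: positive z means more ATP and so rescue of galactose-driven cybrid death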). The conditions noted are these: complex I mutant cybrid cells, 72 h, stronger effect = higher value.
The nature of assay [3]: growth inhibition, single agents and combos, LFS_MB_1R, cell-based, cisplatin or BGB combos, synergistic combos for chromothripsis tumors (AID 1671452).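 Further: cells exposed for 96 hours before readout.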 As to conditions: LFS_MB_1R medulloblastoma cells, stronger effect = higher value.
Assay [4] is described as follows: growth inhibition, single agents and combos, CRL2098, cell-based, BGB or cisplatin IC20 combos, synergistic combos for chromothripsis tumors (AID 1671454).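 Further: cells exposed for 96 h before readout; 0% = vehicle DMSO and 100% = killing by high DMSO.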 The conditions noted are these: CRL2098 osteosarcoma cells, drug combinations, stronger effect = higher value.
Assay [5] in a line: growth inhibition, single agents and combos, HD-MB03, cell-based, BGB or cisplatin IC20 combos, synergistic combos for chromothripsis tumors (AID 1671455; in the data active means inhibition above about 83%;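 further: 0% = vehicle DMSO and 100% = high DMSO as cytotoxic control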). As to conditions: HD-MB03 medulloblastoma cells, stronger effect = higher value.
Assay [6] can be described thus: growth inhibition, single agents and combos, UWB1.289, cell-based, BGB or cisplatin combos, synergistic combos for chromothripsis tumors (AID 1671456).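 Further: cells exposed to compound for four days; 0% = vehicle DMSO and 100% = killing by high DMSO.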 As to conditions: UWB1.289 ovarian carcinoma cells, stronger effect = higher value.
The nature of assay [7]: growth inhibition, single agents and combos, LFS_MB_2R, cell-based, cisplatin combos, synergistic combos for chromothripsis tumors (AID 1671457).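 Further: cells exposed to compound for four days before readout.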 As to conditions: LFS_MB_2R medulloblastoma cells, stronger effect = higher value.
Assay [8] is described as follows: UWB1.289_BRCA1 ovarian cancer growth, cell-based, BGB or cisplatin combinations (AID 1671459). As to conditions: UWB1.289 BRCA1 ovarian carcinoma, drug combinations, stronger effect = higher value.
Assay [9] is described as follows: drug combination toxicity in non-malignant astrocytes – cell-based, BGB or cisplatin IC20 combos, cytotoxicity control for chromothriptic childhood tumor combination screen (AID 1671460).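 Further: cells exposed to compounds for 96 hours before viability readout; 0% = vehicle and 100% = killing control.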 As to conditions: Human astrocytes, viability inhibition, drug combinations, at 0.5 µM, stronger effect = higher value.
Assay [10] in a line: CRL1545 cell growth, single agent and combined, cisplatin and BGB IC20 combos (AID 1671464).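 Further: cells exposed to compound for 96 hours before readout; 0% = vehicle DMSO and 100% = high DMSO killing control.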 As to conditions: CRL1545 osteosarcoma cells, stronger effect = higher value.
Assay [11] deals with NAD(+) hydrolase SARM1 (Homo sapiens) (UniProt Q6SZW1). In words: blocking NAD cleavage by SARM1 SAM-TIR – cell lysate, NAD-Glo luminescence (AID 1508614;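 active means compound whose remaining NAD level is above about 45 nM, limit read from the data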). As to conditions: SAM-TIR HEK293T lysate NADase, at 1 µM, stronger effect = higher value.
The mark [12] stands for this setting: measured here: combination with BGB IC40, at 0.05 µM.
Where [13] appears, read: measured here: combination with cisplatin, at 0.5 µM.
Where [14] appears, read: measured here: combination with cisplatin, at 5 µM.
Setting [15] is: measured here: combination with BGB at IC20, at 0.5 µM.
The mark [16] stands for this setting: measured here: combination with cisplatin at IC20, at 0.5 µM.
[17] abbreviates: measured here: combo with BGB at IC20, at 0.5 µM.
The mark [18] stands for this setting: measured here: combo with cisplatin at IC20, at 0.5 µM.
The mark [19] stands for this setting: measured here: inhibition with BGB combination, at 0.05 µM.
[20] abbreviates: measured here: inhibition with cisplatin combination, at 0.05 µM.
The mark [21] stands for this setting: BGB combination, concentration series, at 5 µM.
The mark [22] stands for this setting: cisplatin combination, concentration series, at 5 µM.
[23] abbreviates: measured here: combo with BGB IC20.
The mark [24] stands for this setting: measured here: combo with cisplatin IC20.
Setting [25] is: measured here: with BGB IC20 combination, at 0.5 µM.
Setting [26] is: measured here: with cisplatin IC20 combination, at 0.5 µM.

Where “and” joins values, the source holds several entries; their conditions need not be identical. Identical values can stand only once. More than one record can exist for a structure, and the calls need not agree. Calls of active or inactive are those of the source. Unless noted, no stated cut-off is given here; in the data, active means inhibition above about 80%; inactive means the rest.

Sequence of NAD(+) hydrolase SARM1 (Homo sapiens) (Q6SZW1 whole entry, looked up): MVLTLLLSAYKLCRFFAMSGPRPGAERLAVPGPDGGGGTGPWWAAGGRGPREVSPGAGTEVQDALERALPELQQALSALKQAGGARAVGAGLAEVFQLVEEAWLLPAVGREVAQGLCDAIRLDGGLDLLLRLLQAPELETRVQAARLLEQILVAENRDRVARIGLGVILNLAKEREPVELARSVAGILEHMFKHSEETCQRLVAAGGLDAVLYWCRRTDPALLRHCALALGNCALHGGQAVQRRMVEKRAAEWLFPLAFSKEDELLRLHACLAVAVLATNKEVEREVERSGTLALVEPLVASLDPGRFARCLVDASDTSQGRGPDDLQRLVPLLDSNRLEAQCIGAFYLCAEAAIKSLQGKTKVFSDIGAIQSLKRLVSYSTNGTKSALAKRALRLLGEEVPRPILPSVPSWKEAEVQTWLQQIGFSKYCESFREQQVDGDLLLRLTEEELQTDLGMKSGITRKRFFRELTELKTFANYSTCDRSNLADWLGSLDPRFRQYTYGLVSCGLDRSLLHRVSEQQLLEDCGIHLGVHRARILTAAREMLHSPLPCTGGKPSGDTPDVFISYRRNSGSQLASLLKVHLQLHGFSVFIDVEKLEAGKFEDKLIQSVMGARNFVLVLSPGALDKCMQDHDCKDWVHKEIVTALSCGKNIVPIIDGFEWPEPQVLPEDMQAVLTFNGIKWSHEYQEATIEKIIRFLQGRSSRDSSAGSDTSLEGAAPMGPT

Regarding `CC(C)=CC[C@@H](O)C1=CC(=O)c2c(O)ccc(O)c2C1=O`, in assay [1], the parasite load remaining was 4.44% (active) and the viability is 99.5%. Also, the z-score in assay [2] is -2.24 (inactive).
On to `Cc1[nH]c2ccccc2c1CCNCc1ccc(/C=C/C(=O)NO)cc1`, for which the inhibition in assay [3] (at 0.5 µM) is 93.3% (active) and 50.3% (inactive); in assay [3] (setting [12]), 50.6% and -33.1%; in [3] (setting [13]), 94.8% and 59%; in assay [3] (setting [14]), 101% and 94.7%; in assay [4] (at 0.5 µM), 96% (active) and 13.2% (inactive); in assay [4] (setting [15]), 95% and 15.5%. In addition, the inhibition in assay [4] (setting [16]) is 96.9% and -1.5%; in assay [5] (at 0.5 µM), 99.9% (active) and 93.8% (active); in assay [5] (setting [17]), 99.8% and 96.6%; in [5] (setting [18]) it was 99.9% and 99.7%; in assay [6] (at 0.5 µM) it was 82.2% (active) and 51.9% (inactive); in assay [6] (setting [19]), 27.3% and -1.85%. Moreover, the inhibition is 42.8% and 21.6% in assay [6] (setting [20]); 91.3% (active) and 29.2% (inactive) in [7] (at 0.5 µM); 101% and 47.2% in assay [7] (setting [13]); 109% and 98.7% in [7] (setting [14]); 121% and 109% in [8] (setting [21]); 90.3% (active) and 56.4% (inactive) in assay [8] (at 0.5 µM). Besides, the inhibition in assay [8] (setting [22]) is 127% and 128%; in assay [9], 101% (active) and 33.3% (inactive); in assay [9] (setting [23]), 102% and 30.8%; in [9] (setting [24]), 99.8% and 22.1%; in assay [10] (at 0.5 µM) it was 96.5% (active) and 85.3% (active); in [10] (setting [25]), 95.5% and 73.9%. Further, the inhibition in assay [10] (setting [26]) was 96.9% and 90.9%; in [10] (single agent, at 0.05 µM) it was 93.3% and 52.8%; in assay [10] (single agent, at 5 µM) it was 98.9% and 97.5%.
As for `C[C@]1(c2nc3c(C(N)=O)cccc3[nH]2)CCCN1`, the inhibition was -23.5% (inactive) and -13.6% (inactive) in [3] (at 0.5 µM); -41.9% and -23.5% in assay [3] (setting [12]); -45.7% and 4.68% in assay [3] (setting [13]); -38.3% and -18.5% in assay [3] (setting [14]); -49.8% (inactive) and -59.1% (inactive) in assay [4] (at 0.5 µM); -12.1% and -70.3% in [4] (setting [15]). Further, the inhibition is -110% and -65.8% in assay [4] (setting [16]); -8.8% (inactive) and -9.57% (inactive) in assay [5] (at 0.5 µM); -16.2% and -2.73% in [5] (setting [17]); -3.64% and -17.6% in assay [5] (setting [18]); -9.31% (inactive) and 2.13% (inactive) in [6] (at 0.5 µM); -8.28% and -17% in assay [6] (setting [19]). Besides, the inhibition is -23.7% and -11.7% in assay [6] (setting [20]); -25% (inactive) and -15.4% (inactive) in assay [7] (at 0.5 µM); -36.7% and -21.6% in assay [7] (setting [13]); -29.1% and -120% in [7] (setting [14]); 10.2% and -0.186% in assay [8] (setting [21]); -7.22% (inactive) and -0.79% (inactive) in assay [8] (at 0.5 µM). In addition, the inhibition is -4.84% and 4.22% in [8] (setting [22]); 9.85% (inactive) and -2.9% (inactive) in assay [9]; -1.53% and -5.78% in assay [9] (setting [23]); 9.8% and -13.1% in assay [9] (setting [24]); -23.7% (inactive) and 9.34% (inactive) in assay [10] (at 0.5 µM); -29.8% and -8.71% in [10] (setting [25]). The inhibition in [10] (setting [26]) is -22.5% and 16.5%; in [10] (single agent, at 0.05 µM), -19.2% and -14.5%; in assay [10] (single agent, at 5 µM) it was -45.7% and -33.6%.
As to `O=C(O)[C@H](Cc1c[nH]c2ccccc12)N1C(=O)c2ccccc2C1=O`, the inhibition is -21% (inactive) in assay [3] (at 0.5 µM); -49.9% in [3] (setting [12]); -9.64% in assay [3] (setting [13]); -81.2% in [3] (setting [14]); -82% (inactive) in assay [4] (at 0.5 µM); -46.6% in [4] (setting [15]). Also, the inhibition was -131% in [4] (setting [16]); -20.5% (inactive) in [5] (at 0.5 µM); -26.8% in [5] (setting [17]); -27.1% in assay [5] (setting [18]); -10.8% (inactive) in [6] (at 0.5 µM); -20.2% in assay [6] (setting [19]). The inhibition in assay [6] (setting [20]) is -43.5%; in assay [7] (at 0.5 µM), -17.3% (inactive); in assay [7] (setting [13]), -13%; in assay [7] (setting [14]) it was -8.45%; in assay [8] (setting [21]), -11.5%; in assay [8] (at 0.5 µM), -15.7% (inactive). For the same molecule, the inhibition in [8] (setting [22]) is -28.9%; in [9], -2.94% (inactive); in [9] (setting [23]) it was -8.01%; in assay [9] (setting [24]), 4.01%; in [10] (at 0.5 µM), -39.1% (inactive); in [10] (setting [25]), -34.3%. Besides, the inhibition in assay [10] (setting [26]) was -43.9%; in assay [10] (single agent, at 0.05 µM) it was -29.1%; in assay [10] (single agent, at 5 µM), -40.2%.
In the case of `C[C@H]1[C@H](OC(=O)CCC(=O)O)O[C@@H]2O[C@@]3(C)CC[C@H]4[C@H](C)CC[C@@H]1[C@@]24OO3`, the remaining NAD in assay [11] was 10 nM (inactive).
